From PubChem BioAssay
The full list was thinned out, with hits kept by preference.
SIRT5 block = inhibitors of human sirtuin-5 desuccinylase. Q9NXA8. Purified SirT5, succinyl-peptide AMC, trypsin-coupled fluorescence. inhibition, % at 15 µM. 1.1% of 330,000 active. AID 652115; in the data active means inhibition above about 15%
ERAP1 HTS inh = inhibitors of human ERAP1 aminopeptidase | Q9NZ08 | recombinant ERAP1, Leu-AMC fluorescence, 60 min | inhibition, % at 10.7 µM | 0.15% of 340,000 active | AID 652197;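 active means mean replicate inhibition of at least 30%, or all replicates individually reaching that 30% level; inactive means mean below 30% and not every replicate reaching it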;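 further: 0% = neutral control wells and 100% = L-leucinethiol positive control wells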
ERp5 inh = ERp5 (human) disulfide isomerase inhibition. Q15084. inhibition, % at 9.99 µM. 0.05% of 350,000 active. ERp5 insulin aggregation, absorbance 650 nm, 90 min. AID 651711;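 active means mean replicate inhibition above about 25%, with every replicate also reaching it, limit read from the data, passing the limit was not always enough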
HDAC3 inh = human HDAC3 inhibition; 0.15% of 320,000 active; recombinant HDAC3, fluorogenic peptide/trypsin coupled, fluorescence; inhibition, % at 8.3 µM; AID 2718; in the data active means inhibition above about 26%, passing the limit was not always enough
PDI turbidity = PDI (human) enzyme inhibition | inhibition, % at 10 µM | AID 588391 | PDI insulin aggregation turbidity, A650, 90 min | 0.052% of 350,000 active | P07237;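 active means mean inhibition across replicates of 30% or more, whatever share of single replicates reach that level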
* = called active by the depositor; u = inconclusive; x = not tested or not shown.

SMILES	SIRT5 block	ERAP1 HTS inh	ERp5 inh	HDAC3 inh	PDI turbidity
C[C@@H]1CN([C@H](C)CO)C(=O)c2cc(NC(=O)c3ccncc3)ccc2O[C@@H](C)CCCCO[C@@H]1CN(C)Cc1ccc(C(F)(F)F)cc1	11.3	-2.4	0.2	x	x
COCC#Cc1cnc2c(c1)C(=O)N([C@@H](C)CO)C[C@@H](C)[C@H](CN(C)C(=O)Nc1cccc(F)c1)O2	-2.1	0.3	-4.8	x	x
COC(=O)[C@H](Cc1c[nH]c2ccccc12)NC(=O)NCc1ccc(OC)cc1	-9.6	3.2	-1.8	8.5	7.5
Cc1cc(-c2cc(C)c(N)cc2C)c(C)cc1N	18.6*	-0.4	-2.7	x	-9.0
CC(C)C#Cc1ccc([C@@H]2[C@H](CO)N3CCCCN(C(=O)c4ccc5c(c4)OCO5)C[C@@H]23)cc1	-1.0	3.6	u	x	x
COc1ccccc1C#Cc1ccc2c(c1)[C@H]1[C@H](CCN1C(=O)c1ccc(F)cc1)[C@@H](CO)N2	17.6*	0.4	0.8	x	x
COCC(=O)Nc1ccc2c(c1)OC[C@@H](C)N(CCc1ccccc1)C[C@@H](C)[C@H](OC)CN(C)C2=O	31.0*	0.7	-1.5	x	x
O=C(C[C@H]1CC[C@@H]2[C@H](COC[C@H](O)CN2Cc2ccc(Oc3ccccc3)cc2)O1)N1CCc2ccccc2C1	18.3*	-0.3	-1.7	x	x
C[C@H]1CN([C@@H](C)CO)C(=O)Cc2cc(NC(=O)Nc3ccc4c(c3)OCO4)ccc2O[C@H]1CN(C)CC1CCCCC1	10.2	-2.4	-2.6	x	x
CO[C@@H]1CN(C)C(=O)c2ccc(NS(C)(=O)=O)cc2OC[C@@H](C)N(CC2CCCCC2)C[C@@H]1C	-3.6	-2.9	-3.1	x	x
Cc1c(-c2cc(C(=O)O)no2)cnn1C	-2.1	0.5	6.3	8.3	2.2
CCC(=O)N1C[C@H]2[C@@H](c3ccccc31)[C@@H](CO)N2Cc1cc(F)ccc1F	28.3*	-1.8	-1.0	x	x
Nc1ccc(C(CC(=O)O)n2cccc2)cc1 (stereo not drawn)	21.0*	2.2	-2.5	-0.5	2.0
COc1ccc(S(=O)(=O)N2CCOCC2)cc1NC(=O)COC(=O)c1[nH]c(C)c(C(C)=O)c1C	17.1*	-2.9	0.7	2.9	-7.9
CCC(=O)N1CC[C@@H]2[C@H]1c1cc(C#Cc3ccccc3)ccc1N[C@@H]2CO	3.2	-0.1	-0.4	x	x
C[C@@H]1CCCCO[C@H](CN(C)Cc2ccncc2)[C@H](C)CN([C@@H](C)CO)C(=O)c2cc(NC(=O)Nc3ccc4c(c3)OCO4)ccc2O1	1.4	1.6	-1.5	x	x
Nc1nc(-c2ccco2)nn1C(=O)c1ccccc1	x	x	x	35.3*	7.4
CCCC#Cc1cnc2c(c1)C(=O)N([C@H](C)CO)C[C@H](C)[C@H](CN(C)S(=O)(=O)c1cccc(OC)c1)O2	0.1	0.5	1.5	x	x
COc1ccccc1NC(=O)N[C@@H]1CC[C@H](CCNS(=O)(=O)c2ccc(Cl)cc2)O[C@H]1CO	5.0	-3.2	0.0	x	x
C[C@@H]1CCCCO[C@H](CN(C)Cc2ccncc2)[C@@H](C)CN([C@@H](C)CO)C(=O)c2cc(NS(C)(=O)=O)ccc2O1	-2.4	-0.2	-1.8	x	x
CCOP(=O)(OCC)C1NC(=O)N(c2ccccc2)C1=O (stereo not drawn)	29.8*	1.3	0.8	7.1	-4.9
COc1ccc(S(=O)(=O)N(C)C[C@H]2Oc3ccc(NS(=O)(=O)c4cn(C)cn4)cc3CC(=O)N([C@H](C)CO)C[C@H]2C)cc1	-4.9	-1.3	-4.0	x	x
C[C@@H]1CCCCO[C@@H](CN(C)C(=O)Cc2ccccc2)[C@@H](C)CN([C@@H](C)CO)C(=O)c2cc(NC(=O)Nc3ccc(F)cc3)ccc2O1	32.0*	-2.2	-3.1	x	x
Cc1cn2c(N)c(C=C3C=C(Cl)C(=O)C(Cl)=C3)c(=O)nc2s1	20.3*	0.1	3.3	x	6.4
COc1ccc(S(=O)(=O)N(C)C[C@@H]2Oc3cc(C#CC4CCCC4)ccc3S(=O)(=O)N([C@H](C)CO)C[C@H]2C)cc1	19.1*	0.8	-6.4	x	x
SMILES	SIRT5 block	ERAP1 HTS inh	ERp5 inh	HDAC3 inh	PDI turbidity
C[C@@H]1CCCCO[C@H](CN(C)S(=O)(=O)c2ccc(F)cc2)[C@@H](C)CN([C@@H](C)CO)C(=O)c2cc(NC(=O)Nc3ccc4c(c3)OCO4)ccc2O1	9.2	0.6	-5.9	x	x
C[C@@H]1CN([C@@H](C)CO)C(=O)Cc2cc(NS(=O)(=O)c3ccc(F)cc3)ccc2O[C@H]1CN(C)S(=O)(=O)c1ccccc1	-2.5	0.2	4.3	x	x
Cc1ccc(S(=O)(=O)Nc2c(O)c3ccccc3oc2=O)cc1	-5.2	0.5	11.4	7.0	8.9
Cc1ccc(N2CCN(C(=O)CCc3nc4ccccc4[nH]3)CC2)c(C)c1	-8.8	5.3	-5.5	-1.7	x
COc1cccc(-c2ccc3c(c2)O[C@@H](CN(C)C(=O)c2ccccc2F)[C@H](C)CN([C@@H](C)CO)S3(=O)=O)c1	20.1*	1.3	-1.1	x	x
CCCC(=O)Nc1nc(C)c(-c2csc(Nc3cc(OC)ccc3OC)n2)s1	x	-0.7	-8.1	5.6	-2.8
Cc1noc(C)c1NC(=O)N(C)C[C@@H]1Oc2ncc(C#CC3CCCC3)cc2C(=O)N([C@H](C)CO)C[C@@H]1C	2.8	-1.8	-1.2	x	x
